Test results published in PubChem BioAssay AID686948 (National Center for Advancing Translational Sciences (NCATS), 2013).
Activity calls are given as the source filed them. Calls follow the shape of the dose curve; as a rule, active = well fitted inhibition curve with a large enough effect; inactive = flat fitted curve, though single readings scatter.

Target: Tyrosine-protein kinase Yes (Homo sapiens) (UniProt P07947)
Experiment: qHTS for small molecule inhibitors of Yes1 kinase: Confirmatory screen on the cherrypicks
Conditions: Recombinant Yes1, ADP-Glo luminescence, poly(E4Y) substrate
Excerpt: The Src family of non-receptor protein tyrosine kinases contains nine members, including Yes1, Src, Fyn, Lyn, and […]. These kinases have important roles in a variety of cellular functions, such as cell proliferation, survival, and differentiation. Src, the most well characterized member of this family, has been previously identified as a proto-oncogene. […] In melanoma, it has been shown that Yes1, and not other family members, such as Src, is functionally involved in the malignant phenotype. Additionally, a recent study examining the downregulation of Yes1 by shRNA found significant effects on cell survival/growth for basal-like and Her2-positive breast cancers. […]
Two microliter of Yes1 enzyme (columns 1-2, 5-48; Millipore, Billerica, MA) are dispensed into Greiner, white solid-bottom 1536-well assay plates; columns 3 and 4 receive buffer without Yes1 as a control for maximum inhibition. […] The production of ADP is then quantified by the ADP-Glo Kit (Promega, Madison, WI). First, 2 uL of the first kit reagent is added, and the reaction is incubated for 45 minutes; then, 4 uL of the second kit reagent are added and the reaction is incubated for 30 minutes at which time the luminescence is read on a Viewlux plate reader (Perkin-Elmer, Waltham, MA). […]

Tyrosine-protein kinase Yes (Homo sapiens), sequence (P07947 whole entry, looked up): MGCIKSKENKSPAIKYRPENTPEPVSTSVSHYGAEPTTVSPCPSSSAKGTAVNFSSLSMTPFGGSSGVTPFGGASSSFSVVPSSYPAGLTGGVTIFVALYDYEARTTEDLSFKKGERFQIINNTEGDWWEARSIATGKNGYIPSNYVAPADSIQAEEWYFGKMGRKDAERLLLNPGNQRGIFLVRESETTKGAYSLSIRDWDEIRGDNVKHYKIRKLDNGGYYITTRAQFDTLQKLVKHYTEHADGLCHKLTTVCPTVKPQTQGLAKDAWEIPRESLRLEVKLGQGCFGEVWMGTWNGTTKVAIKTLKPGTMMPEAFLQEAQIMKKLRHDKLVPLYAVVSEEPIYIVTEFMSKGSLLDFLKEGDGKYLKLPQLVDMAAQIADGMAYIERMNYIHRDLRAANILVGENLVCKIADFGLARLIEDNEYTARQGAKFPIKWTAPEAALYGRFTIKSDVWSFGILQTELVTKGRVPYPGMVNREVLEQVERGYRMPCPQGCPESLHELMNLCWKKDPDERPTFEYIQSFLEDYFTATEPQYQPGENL

Q: How did the Potency turn out when c1cc(-c2cnn3cc(-c4ccc(OCCN5CCCCC5)cc4)cnc23)ccn1 was run?
A: 196 nM (active)
